Screens from PubChem.
Shown are actives, neighbours in structure and some others; about 1.1% of the full set was active somewhere.
GLS inh = glutaminase GLS (human) inhibition. GLS enzymatic activity, qHTS titration. Potency, µM (highest dose often 45.5 µM), inactives show top-dose activity change, negative = inhibition, usual class: inhibitors. actives 0.21% (n = 410,000). AID 624170. O94925; further: potency means the concentration at half of the fitted maximal effect; on the % scale 0 is the no-effect control and ±100 the full control effect
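Coupled fluorescence readout: glutamate oxidase/HRP/Amplex Red detect glutamate formed by hKGA from L-glutamine (1 mM solution added). Buffer 45 mM KH2PO4 pH 8.2, 0.02% Tween-20; reads at t0 and 30 min RT.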
Tb PFK block = inhibitors of T. brucei phosphofructokinase | O15648 | T. brucei PFK, ADP-Glo luminescence | Potency, µM (series often up to 57.5 µM), without a hit: at the top dose activity, negative = inhibition, hits mostly inhibitors | actives 0.17% (n = 330,000);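 further: potency means the concentration at half of the fitted maximal effect; 0% = uninhibited 1x PFK enzyme wells and -100% = no-enzyme wells; nearly all actives have a fitted effect of over 60% in size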
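Compounds were pin-transferred as a titration series up to 57 uM into substrate buffer (0.5 mM F6P, 0.1 mM ATP, pH 8.0), then 1.25 nM PFK was added and reactions ran 45 min before ADP-Glo detection.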
Tb PGK inh = T. brucei PGK inhibition | P07378 | PGK/GAPDH coupled, Kinase-Glo luminescence, 60 min | Potency, µM (series often up to 57.5 µM), for the others: at the top dose activity change, negative = inhibition, most hits filed as inhibitors | actives 0.043% (n = 380,000) | AID 602233; further: potency means the concentration at half of the fitted maximal effect; on the % scale 0 is the no-effect control and ±100 the full control effect; nearly all actives have a fitted effect of over 60% in size
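Recombinant glycosomal PGK reaction used 1,3-bisphosphoglycerate generated in-well by GAPDH (100nM final) in 100mM TEA pH 7.6, 5mM MgCl2, 0.01% Tween-20. After 60 minutes at room temperature, ATP was read by Kinase-Glo Plus luminescence end-point.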
Pin1 inhibitor = human Pin1 inhibition. Q13526. Pin1 FP peptide displacement, HiFluor488, 10 min. Potency, µM (doses to about 115 µM), inactives show top-dose activity, negative = inhibition, actives largely listed as inhibitors. actives 0.009% (n = 390,000). AID 504891; active means well fitted inhibition curve with a large enough effect in the polarisation, with a control signal flat, not every such curve was filed as active; inconclusive means small, poorly fitted or top-dose-only effect, or effect the other way, or a change in a side signal; inactive means no such curve, though single readings can be large or run the other way; the % refers to the polarisation; further: potency means the concentration at half of the fitted maximal effect; on the % scale 0 is the no-effect control and ±100 the full control effect
Target sequence (Q13526 whole entry, looked up): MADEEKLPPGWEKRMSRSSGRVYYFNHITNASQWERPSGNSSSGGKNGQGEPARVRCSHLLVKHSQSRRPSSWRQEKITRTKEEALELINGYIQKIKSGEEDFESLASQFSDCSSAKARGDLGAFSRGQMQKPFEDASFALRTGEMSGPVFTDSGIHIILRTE
VDR inhibitor = blocks the human vitamin D receptor; P11473; VDR-SRC2-3 peptide fluorescence polarization, 2 h; Potency, µM, inactives show max response, negative = inhibition, actives largely listed as inhibitors; actives 0.93% (n = 400,000); AID 504847; further: potency means the concentration at half of the fitted maximal effect; on the % scale 0 is the no-effect control and ±100 the full control effect
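Inhibition of the VDR/SRC2-3 peptide interaction is quantified by fluorescence polarization. Compounds (23 nl, pintool) incubate with the reagents for 2 hours at ambient room temperature.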
GLS hit conf = glutaminase (human) inhibition, hit confirmation; AID 624261; biochemical glutaminase enzyme inhibition assay; shares compounds with GLS inh; 35 tested, under 10 active; Potency, µM (series often up to 46.1 µM), for the others: at the highest dose activity change, negative = inhibition, usual class: inhibitors; calls by dose curve
GLS HRP counter = inhibits HRP glutamate oxidase coupled readout, glutaminase counter-screen | shares compounds with GLS inh | HRP/glutamate oxidase coupled Amplex Red fluorescence counterscreen | activity change, negative = inhibition, % at 46.1 µM | 35 tested, under 10 active
GLS HEK tox = HEK-293 cytotoxicity, glutaminase hit confirmation; shares compounds with GLS inh; HEK-293 viability, CellTiter-Glo luminescence, 24 h; activity change, negative = cytotoxicity, % at 46.1 µM; 35 tested, under 10 active; AID 624264
Starred values were filed as active, the others as inactive; i = inactive; u = inconclusive; x = no result shown. Unless noted, the call rests on the fitted dose curve; in most records, active means well fitted curve in the direction sought with a large enough effect; inconclusive means small, poorly fitted or top-dose-only effect, or another doubt; inactive means no such curve, though single readings can be large; an effect the other way counts as inactive or inconclusive.

SMILES	GLS inh	Tb PFK block	Tb PGK inh	Pin1 inhibitor	VDR inhibitor	GLS hit conf	GLS HRP counter	GLS HEK tox
CC1CCN(S(=O)(=O)c2ccc3c(c2)N(CC(=O)Nc2ccc(F)c(Cl)c2)C(=O)CO3)CC1	-7%	x	-8%	-11%	12%	x	x	x
COc1ccc(S(=O)(=O)Nc2c(O)ccc3ccccc23)cc1OC	u	x	-3%	18%	u	-7%	u	-10
COc1ccc(C(=O)NC(=S)Nc2ccc3[nH]c(=O)[nH]c3c2)c(OC)c1	4%	2%	0%	-2%	-7%	x	x	x
COc1ccccc1NC(=O)c1cc(S(=O)(=O)NCc2ccccc2)ccc1F	u	-5%	7%	3%	-12%	6%	-1	3
O=C(Nc1ccccc1O)c1cccc(S(=O)(=O)Nc2ccccc2O)c1	10µM*	x	-5%	-1%	5%	u	u	1
CCOC(=O)CC(NS(=O)(=O)c1ccc2[nH]cc(C(=O)O)c(=O)c2c1)c1ccc(OCC)c(OC)c1 (stereo unspecified)	16µM*	u	u	-8%	35%	21µM*	6	-1
O=S(=O)(Nc1ccccc1O)c1cccc2cccnc12	u	-15%	7%	7%	8%	-3%	u	-5
Cc1ccc(NS(=O)(=O)c2cc(C(=O)O)ccc2Cl)cc1	11µM*	1%	2%	-8%	u	u	-3	-5
CCSC1=N/C(=C\c2ccc(-c3ccccc3[N+](=O)[O-])o2)C(=O)S1	-5%	15%	i	u	-12%	x	x	x
